# Measurements published in PubChem BioAssay (NCATS).
# Inconclusive results are not listed. Entries that show only a call come without a potency. Activity calls are given as the source filed them. Unless noted, the call rests on the fitted dose curve; in most records, active means well fitted inhibition curve with a large enough effect; inconclusive means small, poorly fitted or top-dose-only effect; inactive means flat fitted curve, though single readings scatter.
# Key:
# [1] = qHTS drug screen for cell cycle checkpoint inhibitors in PARPi-resistant BRCA-mutant ovarian cancer cell lines. (AID 1963452; calls by dose curve); conditions: PEO1/OlaR viability, CellTiter-Glo luminescence, 96 h, stronger effect = lower value
# Summary of the method: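 PEO1, PEO4 and PEO1/OlaR ovarian cancer cells, 600 per well, exposed 96 h at 37C to a dilution series. Viability read by CellTiter-Glo luminescence, normalized to DMSO and empty wells; activity summarized as Z-AUC.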
# [2] = qHTS profiling for inhibitors of Plasmodium falciparum proliferation (AID 504749); further: nearly all actives have a fitted effect of over 60% in size; conditions: P. falciparum in erythrocytes, SYBR Green DNA, 72 h, at 28.7 µM (top of the series)
# Summary of the method: (§1)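 In a 72 h erythrocytic culture (37 C, humidified, 5% CO2) at 2.5% hematocrit and 0.3% starting parasitemia, compounds were tested; SYBR Green I in detergent lysis buffer stained parasite DNA overnight.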
# 3D7 = assay: as above; conditions: P. falciparum in erythrocytes, SYBR Green DNA, 72 h; series mostly up to 28.7 µM
# Summary of the method: as §1
# AA1029 = assay: as above; conditions: P. falciparum in erythrocytes, SYBR Green DNA, 72 h; series mostly up to 28.7 µM
# Summary of the method: as §1
# AS120 = assay: as above; conditions: P. falciparum in erythrocytes, SYBR Green DNA, 72 h; series mostly up to 28.7 µM
# Summary of the method: as §1
# ATS189 = assay: as above; conditions: P. falciparum in erythrocytes, SYBR Green DNA, 72 h; series mostly up to 28.7 µM
# Summary of the method: as §1
# ATS95 = assay: as above; conditions: P. falciparum in erythrocytes, SYBR Green DNA, 72 h; series mostly up to 28.7 µM
# Summary of the method: as §1
# C2A = assay: as above; conditions: P. falciparum in erythrocytes, SYBR Green DNA, 72 h; series mostly up to 28.7 µM
# Summary of the method: as §1
# CP185 = assay: as above; conditions: P. falciparum in erythrocytes, SYBR Green DNA, 72 h; series mostly up to 28.7 µM
# Summary of the method: as §1
# CP191 = assay: as above; conditions: P. falciparum in erythrocytes, SYBR Green DNA, 72 h; series mostly up to 28.7 µM
# Summary of the method: as §1
# CP192 = assay: as above; conditions: P. falciparum in erythrocytes, SYBR Green DNA, 72 h; series mostly up to 28.7 µM
# Summary of the method: as §1
# CP194 = assay: as above; conditions: P. falciparum in erythrocytes, SYBR Green DNA, 72 h; series mostly up to 28.7 µM
# Summary of the method: as §1
# CP201 = assay: as above; conditions: P. falciparum in erythrocytes, SYBR Green DNA, 72 h; series mostly up to 28.7 µM
# Summary of the method: as §1
# CP203 = assay: as above; conditions: P. falciparum in erythrocytes, SYBR Green DNA, 72 h; series mostly up to 28.7 µM
# Summary of the method: as §1
# CP211 = assay: as above; conditions: P. falciparum in erythrocytes, SYBR Green DNA, 72 h; series mostly up to 28.7 µM
# Summary of the method: as §1
# CP215 = assay: as above; conditions: P. falciparum in erythrocytes, SYBR Green DNA, 72 h; series mostly up to 28.7 µM
# Summary of the method: as §1
# CP217 = assay: as above; conditions: P. falciparum in erythrocytes, SYBR Green DNA, 72 h; series mostly up to 28.7 µM
# Summary of the method: as §1
# CP237 = assay: as above; conditions: P. falciparum in erythrocytes, SYBR Green DNA, 72 h; series mostly up to 28.7 µM
# Summary of the method: as §1
# CP238 = assay: as above; conditions: P. falciparum in erythrocytes, SYBR Green DNA, 72 h; series mostly up to 28.7 µM
# Summary of the method: as §1
# 7G8 = assay: as above; conditions: P. falciparum in erythrocytes, SYBR Green DNA, 72 h; series mostly up to 28.7 µM
# Summary of the method: as §1
# [3] = measured here: PEO1 parental Z-AUC
structure (smiles),measurement,setting,value
COc1ccc(/C=C/C(=O)Nc2ccccc2C(=O)O)cc1OC,Z-AUC,[1],1.02 (inactive)
same,Z-AUC,[1]; [3],1.51
same,Z-AUC,[1]; measured here: PEO4 Z-AUC,0.971
same,"activity, negative = inhibition",[2]; parasite line A,3.65% (inactive)
same,"activity, negative = inhibition",[2]; parasite line B,-0.207% (inactive)
same,Potency,3D7,inactive
same,Potency,AA1029,inactive
same,Potency,AS120,inactive
same,Potency,ATS189,inactive
same,Potency,ATS95,inactive
same,Potency,C2A,inactive
same,Potency,CP185,inactive
same,Potency,CP191,inactive
same,Potency,CP192,inactive
same,Potency,CP194,inactive
same,Potency,CP201,inactive
same,Potency,CP203,inactive
same,Potency,CP211,inactive
same,Potency,CP215,inactive
same,Potency,CP217,inactive
same,Potency,CP237,inactive
same,Potency,CP238,inactive
O=C(Nc1ccc2c(c1)CCN(Cc1ncn[nH]1)C2)c1ccccc1-c1ccc(C(F)(F)F)cc1,Z-AUC,[1],-0.0591 (inactive)
same,Z-AUC,[1]; [3],-0.291
same,Z-AUC,[1]; measured here: PEO4 Z-AUC,0.47
Nc1ccc(O)c(C(=O)O)c1,"activity, negative = inhibition",[2]; parasite line A,-0.61% (inactive)
same,"activity, negative = inhibition",[2]; parasite line B,-10.7% (inactive)
same,Potency,3D7,inactive
same,Potency,7G8,inactive
same,Potency,AA1029,inactive
same,Potency,AS120,inactive
same,Potency,ATS189,inactive
same,Potency,ATS95,inactive
same,Potency,C2A,inactive
same,Potency,CP185,inactive
same,Potency,CP191,inactive
same,Potency,CP192,inactive
same,Potency,CP194,inactive
same,Potency,CP201,inactive
same,Potency,CP203,inactive
same,Potency,CP211,inactive
same,Potency,CP215,inactive
same,Potency,CP217,inactive
same,Potency,CP237,inactive
same,Potency,CP238,inactive
CCNC(=O)[C@H]1O[C@@H](n2cnc3c(N)nc(NCCc4ccc(CCC(=O)O)cc4)nc32)[C@H](O)[C@@H]1O,Z-AUC,[1],1.44 (inactive)
same,Z-AUC,[1]; [3],0.917
same,Z-AUC,[1]; measured here: PEO4 Z-AUC,1.15
C=CCc1cccc(/C=N/NC(=O)CN2CCN(Cc3ccccc3)CC2)c1O,Z-AUC,[1],0.78 (inactive)
same,Z-AUC,[1]; [3],0.857
same,Z-AUC,[1]; measured here: PEO4 Z-AUC,0.395
C#C[C@]1(O)CC[C@H]2[C@@H]3CCc4cc(O)ccc4[C@H]3CC[C@@]21C,Z-AUC,[1],-0.519 (inactive)
same,Z-AUC,[1]; [3],0.139
same,Z-AUC,[1]; measured here: PEO4 Z-AUC,0.344
same,"activity, negative = inhibition",[2]; parasite line A,17.5% (inactive)
same,"activity, negative = inhibition",[2]; parasite line B,5.92% (inactive)
same,Potency,3D7,inactive
same,Potency,7G8,inactive
same,Potency,AA1029,inactive
same,Potency,AS120,inactive
same,Potency,ATS189,inactive
same,Potency,ATS95,inactive
same,Potency,C2A,inactive
same,Potency,CP185,inactive
same,Potency,CP191,inactive
same,Potency,CP192,inactive
same,Potency,CP194,inactive
same,Potency,CP201,inactive
same,Potency,CP203,inactive
same,Potency,CP211,inactive
same,Potency,CP215,inactive
same,Potency,CP217,inactive
same,Potency,CP237,inactive
same,Potency,CP238,inactive
Oc1cc(O)cc(/C=C/c2ccc(O)c(O)c2)c1,Z-AUC,[1],1.52 (inactive)
same,Z-AUC,[1]; [3],0.906
same,Z-AUC,[1]; measured here: PEO4 Z-AUC,0.317
